Experimental findings from PubChem BioAssay (EPA / NIEHS) are described below.

Each structure is given as a SMILES string. Several values for one entry are separate records, joined by “and”; a condition that tells them apart may be missing. Equal values may be shown once. Results filed as inconclusive are left out. More than one record can exist for a structure, and the calls need not agree. Activity calls are given as the source filed them. The calls were made as follows, unless noted: active = hit-call score of the fitted dose curve at least 0.9, where 1 is the maximum; inactive = score below 0.9.

Assay [1] in a line: ATG_NFI_CIS: Attagene CIS-FACTORIAL HepG2 Assay for human Nuclear Factor I (NFI) (AID 2282989). As to conditions: HepG2 cis-regulatory reporter, NFI response element transcription; actives raise or lower the signal. The method in brief:
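Multiplexed cis-reporter system in human HepG2 cells reports native TF activity as reporter mRNA induction 24 h post-dose. Fragments labelled with 6-FAM, HpaI-digested and resolved by capillary electrophoresis; activity fitted both directions versus DMSO.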

For assay [2], the target named is Myc proto-oncogene protein (Homo sapiens) (UniProt P01106). Description: ATG_Myc_CIS: Attagene CIS-FACTORIAL HepG2 Assay for human Myelocytomatosis (Myc) Proto-Oncogene Transcription Factor (AID 2282990). Conditions: HepG2, Attagene cis-reporter transcription factor activity; actives raise or lower the signal. The method in brief: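 After 24 h chemical treatment of HepG2 cells carrying multiplexed cis-regulated reporter constructs, reporter transcripts quantified by RT-PCR and capillary electrophoresis of fluorescent fragments. Gain or loss fitted against DMSO baseline.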
Sequence of Myc proto-oncogene protein (Homo sapiens) (P01106 whole entry, looked up, the tested form may be a part): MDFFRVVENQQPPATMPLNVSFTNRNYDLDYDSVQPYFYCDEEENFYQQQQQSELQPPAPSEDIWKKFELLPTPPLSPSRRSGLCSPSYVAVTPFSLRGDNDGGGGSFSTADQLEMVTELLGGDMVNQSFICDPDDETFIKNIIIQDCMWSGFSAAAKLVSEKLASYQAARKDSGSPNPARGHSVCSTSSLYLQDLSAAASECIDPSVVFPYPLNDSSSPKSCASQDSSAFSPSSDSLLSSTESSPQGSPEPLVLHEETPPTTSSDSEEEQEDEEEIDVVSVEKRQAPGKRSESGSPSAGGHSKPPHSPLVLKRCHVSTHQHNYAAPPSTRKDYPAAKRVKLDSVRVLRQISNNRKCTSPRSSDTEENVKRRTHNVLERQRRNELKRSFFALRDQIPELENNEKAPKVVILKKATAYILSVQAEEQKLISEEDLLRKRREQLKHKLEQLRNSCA

A short description of assay [3]: ATG_NF_kB_CIS: Attagene CIS-FACTORIAL HepG2 Assay for human Nuclear Factor Kappa B (NF-kB) (AID 2282991). Conditions: HepG2 Attagene cis-factorial NF-kB reporter mRNA; actives raise or lower the signal. A digest of the protocol:
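HepG2 cells transfected with cis-promoter-driven reporter units, so endogenous transcription factor activity is measured. Reporter mRNA quantified 24 h after dosing by RT-PCR and capillary electrophoresis, with bidirectional fitting against DMSO.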

Assay [4] is described as follows: ATG_NRF2_ARE_CIS: Attagene CIS-FACTORIAL HepG2 Assay for human Nuclear Factor Erythroid 2 Related Factor 2 (NFR2) response to Antioxidant Response Elements (ARE) (AID 2282992).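 As to AC50: reporter mRNA level measured by RT-PCR and capillary electrophoresis fluorescence.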 As to conditions: HepG2 Attagene ARE/NRF2 reporter, transcription factor activity; actives raise or lower the signal. A digest of the protocol: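 Cis-factorial assay: transfected HepG2 reporter library, 24 h dosing, mRNA readout via RT-PCR/CE; DMSO-referenced bidirectional analysis.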

Assay [5] is described as follows: ATG_Oct_MLP_CIS: Attagene CIS-FACTORIAL HepG2 Assay for human Octamer-Binding Transcription Factor (Oct) (AID 2282993). Conditions: HepG2 Attagene cis-factorial Oct reporter, mRNA; actives raise or lower the signal. A digest of the protocol:
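After 24 h compound exposure, transfected HepG2 cells were lysed for total RNA; reporter-specific cDNA was PCR-amplified, fluorescently labelled and sized by capillary electrophoresis. Bidirectional curve fitting used DMSO as baseline.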

Assay [6] concerns the target Cellular tumor antigen p53 (Homo sapiens) (UniProt P04637). Description: ATG_p53_CIS: Attagene CIS-FACTORIAL HepG2 Assay for human p53 Transcription Factor (AID 2282994). Conditions: HepG2 p53 cis-element reporter, Attagene mRNA; actives raise or lower the signal. The method in brief: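 Using HepG2 hepatoma cells carrying cis-acting multiplexed reporters, mRNA induction is detected after a 24 h exposure. Gain- and loss-of-signal responses are fitted relative to DMSO-treated cells.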

A short description of assay [7]: BSK_3C_TissueFactor: BioMAP Diversity Plus: 3C Assay for Tissue Factor Biomarker Activity (AID 2282997). As to conditions: BioMAP 3C HUVEC, tissue factor biomarker readout; actives raise or lower the signal. A digest of the protocol:
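Primary human umbilical vein endothelial cells in the 3C system were exposed to test chemical for 24 h, then Tissue Factor measured by ELISA. Activity was fitted bidirectionally against DMSO as negative control and baseline.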

Assay [8] in a line: BSK_3C_uPAR: BioMAP Diversity Plus: 3C Assay for Urokinase-type plasminogen activator receptor (uPAR) Biomarker Activity (AID 2282998). Conditions: BioMAP 3C HUVEC, uPAR biomarker ELISA; actives raise or lower the signal. The method in brief:
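Values derive from bidirectional curve fitting relative to DMSO, which served as baseline of activity. uPAR was measured by ELISA in human umbilical vein endothelial primary cultures 24 h after compound addition.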
Background: An ELISA detects its analyte on a solid surface through an enzyme-linked reagent.

Assay [9] is described as follows: BSK_3C_VCAM1: BioMAP Diversity Plus: 3C Assay for Vascular cell adhesion molecule 1 (VCAM1) Biomarker Activity (AID 2282999). As to conditions: BioMAP 3C HUVEC, VCAM1 ELISA, cytokine-stimulated; actives raise or lower the signal. The method in brief:
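Endothelial cells from human umbilical vein are treated with test chemical. At 24 h, VCAM-1 is measured by ELISA, and responses in either direction are fitted relative to DMSO.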

A short description of assay [10]: BSK_4H_Eotaxin3: BioMAP Diversity Plus: 4H Assay for Eotaxin 3 Biomarker Activity (AID 2283000).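 As to outcome: CCL26 protein level quantified by ELISA in parallel with SRB cytotoxicity check.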 As to conditions: primary human endothelial cells (HUVEC); actives raise or lower the signal. A digest of the protocol: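 HUVEC, 24 h post-dose, ELISA for Eotaxin-3/CCL26. Gain or loss of signal fitted bidirectionally vs DMSO baseline.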
The target in assay [11] is human Peroxisome Proliferator-activated Receptor alpha (PPARa), PPARA (gene 5465) (UniProt Q07869). Description: ATG_PPARa_TRANS: Attagene TRANS-FACTORIAL HepG2 Assay for human Peroxisome Proliferator-activated Receptor alpha (PPARa) (AID 2283001; active = hit-call score of the fitted dose curve at least 0.9, where 1 is the maximum;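 as to AC50: potency for gain of reporter signal over DMSO so agonist or activator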). A digest of the protocol:
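Reporter transcripts from GAL4-UAS units in transfected HepG2 were quantified 24 h after dosing. Detection used reverse transcription, PCR, fluorescent primer extension and capillary electrophoresis, with DMSO as baseline.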

For assay [12], the target named is human Peroxisome Proliferator-activated Receptor delta (PPARd), PPARD (gene 5467) (UniProt Q03181). As to the kind of experiment: ATG_PPARd_TRANS: Attagene TRANS-FACTORIAL HepG2 Assay for human Peroxisome Proliferator-activated Receptor delta (PPARd) (AID 2283002; active = hit-call score of the fitted dose curve at least 0.9, where 1 is the maximum). The method in brief:
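Read-out is induced reporter mRNA, quantified by RT-PCR with fluorescent labelling and capillary electrophoresis after 24 h dosing. Cells are HepG2 transiently carrying multiple GAL4-UAS reporter units driven by exogenous NR-GAL4 chimeras; DMSO serves as baseline.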

Read-out in assay [13]: Intercellular Adhesion Molecule 1 (ICAM1), ICAM1 (gene 3383)
As to the kind of experiment: BSK_3C_ICAM1: BioMAP Diversity Plus: 3C Assay for Intercellular Adhesion Molecule 1 (ICAM1) Biomarker Activity (AID 2283003). As to conditions: primary human endothelial cells (HUVEC); actives raise or lower the signal. The method in brief:
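Human vascular endothelial primary cells, 3C conditions, 24 h treatment. ICAM-1 by ELISA.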

The target of assay [14] is human Retinoic Acid Receptor beta (RARb), RARB (gene 5915) (UniProt P10826). As to the kind of experiment: ATG_RARb_TRANS: Attagene TRANS-FACTORIAL HepG2 Assay for human Retinoic Acid Receptor beta (AID 2283004; active = hit-call score of the fitted dose curve at least 0.9, where 1 is the maximum). A digest of the protocol:
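HepG2 cells transiently transfected with multiplexed GAL4-UAS reporter units expressing chimeric NR–Gal4 fusions; 24 h compound exposure. Reporter mRNA quantified by RT-PCR, 6-FAM labelling, HpaI digestion and capillary electrophoresis; gain-of-signal fitted against DMSO baseline.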

Assay [15] has as its target Retinoic acid receptor alpha (Homo sapiens) (UniProt P10276). Description: ATG_RARa_TRANS: Attagene TRANS-FACTORIAL HepG2 Assay for human Retinoic Acid Receptor alpha (RARa) (AID 2283005; active = hit-call score of the fitted dose curve at least 0.9, where 1 is the maximum). A digest of the protocol:
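Reporter transcripts, measured by RT-PCR with fluorescent labeling and capillary electrophoresis after 24 h dosing, reflect activity of an exogenous human RARa–GAL4 fusion in transiently transfected HepG2. Fitted for increase relative to DMSO.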

Assay [16] is described as follows: BSK_3C_Proliferation: Cell Proliferation Assessment in the BioMAP Diversity Plus: 3C Assay (AID 2283006).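 Also: potency may reflect either rise or fall in cell number versus DMSO.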 Conditions: primary human endothelial cells (HUVEC). The method in brief:
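Proliferation of human vascular endothelial primary cells after 48 h dosing, quantified as SRB-stained protein at 560 nm relative to DMSO.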

In assay [17] the target is Peroxisome proliferator-activated receptor gamma (Homo sapiens) (UniProt P37231). Description: ATG_PPARg_TRANS: Attagene TRANS-FACTORIAL HepG2 Assay for human Peroxisome Proliferator-activated Receptor-gamma (PPARg) (AID 2283007; active = hit-call score of the fitted dose curve at least 0.9, where 1 is the maximum). The method in brief:
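HepG2 cells are transiently transfected with GAL4-UAS reporter units driven by chimeric NR-Gal4 fusions and dosed for 24 h. Reporter mRNA is quantified by RT-PCR, 6-FAM labelling, HpaI digestion and capillary electrophoresis. Induction is scored against DMSO.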

Assay [18] has as its target Nuclear receptor subfamily 1 group I member 2 (Homo sapiens) (UniProt O75469). As to the kind of experiment: ATG_PXR_TRANS: Attagene TRANS-FACTORIAL HepG2 Assay for human Pregnane X Receptor (PXR) (AID 2283008; active = hit-call score of the fitted dose curve at least 0.9, where 1 is the maximum). The method in brief:
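Fluorescence intensity of FAM-labelled, HpaI-digested reporter amplicons, separated by capillary electrophoresis, quantifies induction. HepG2 cells with PXR-Gal4 trans-reporter system were exposed 24 h; DMSO defines baseline.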

Assay [19] deals with human Retinoic Acid Receptor gamma (RARg), RARG (gene 5916) (UniProt P13631). Description: ATG_RARg_TRANS: Attagene TRANS-FACTORIAL HepG2 Assay for human Retinoic Acid Receptor gamma (RARg) (AID 2283009; active = hit-call score of the fitted dose curve at least 0.9, where 1 is the maximum). A digest of the protocol: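 HepG2, RARg-GAL4 TRANS system, 24 h exposure; reporter mRNA by RT-PCR + CE fluorescence; increase over DMSO.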
Sequence of human Retinoic Acid Receptor gamma (RARg), RARG (gene 5916) (P13631 whole entry, looked up, the tested form may be a part): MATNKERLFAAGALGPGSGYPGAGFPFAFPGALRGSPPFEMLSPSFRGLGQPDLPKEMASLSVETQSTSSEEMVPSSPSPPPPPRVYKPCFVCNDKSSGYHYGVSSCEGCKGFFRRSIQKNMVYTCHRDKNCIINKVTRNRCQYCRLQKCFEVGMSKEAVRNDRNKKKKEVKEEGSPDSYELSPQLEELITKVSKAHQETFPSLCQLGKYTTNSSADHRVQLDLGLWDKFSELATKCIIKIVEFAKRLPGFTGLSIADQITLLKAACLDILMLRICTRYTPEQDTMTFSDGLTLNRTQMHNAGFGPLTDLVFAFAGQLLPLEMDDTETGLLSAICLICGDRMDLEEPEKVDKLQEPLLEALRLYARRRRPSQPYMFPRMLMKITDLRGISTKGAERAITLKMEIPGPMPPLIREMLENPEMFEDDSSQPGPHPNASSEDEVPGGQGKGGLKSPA
Assay [20] has as its target human RAR-related Orphan Receptor beta (RORb), RORB (gene 6096) (UniProt Q92753). Description: ATG_RORb_TRANS: Attagene TRANS-FACTORIAL HepG2 Assay for human RAR-related Orphan Receptor beta (RORb) (AID 2283010; active = hit-call score of the fitted dose curve at least 0.9, where 1 is the maximum). A digest of the protocol: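 In this TRANS-format test, human HepG2 cells express chimeric NR-Gal4 fusion proteins driving GAL4-UAS reporters. After 24 h dosing, reporter transcripts are measured by fluorescent RT-PCR/capillary electrophoresis, with DMSO as negative control.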

Sequence of Peroxisome proliferator-activated receptor gamma (Homo sapiens) (P37231 whole entry, looked up, the tested form may be a part): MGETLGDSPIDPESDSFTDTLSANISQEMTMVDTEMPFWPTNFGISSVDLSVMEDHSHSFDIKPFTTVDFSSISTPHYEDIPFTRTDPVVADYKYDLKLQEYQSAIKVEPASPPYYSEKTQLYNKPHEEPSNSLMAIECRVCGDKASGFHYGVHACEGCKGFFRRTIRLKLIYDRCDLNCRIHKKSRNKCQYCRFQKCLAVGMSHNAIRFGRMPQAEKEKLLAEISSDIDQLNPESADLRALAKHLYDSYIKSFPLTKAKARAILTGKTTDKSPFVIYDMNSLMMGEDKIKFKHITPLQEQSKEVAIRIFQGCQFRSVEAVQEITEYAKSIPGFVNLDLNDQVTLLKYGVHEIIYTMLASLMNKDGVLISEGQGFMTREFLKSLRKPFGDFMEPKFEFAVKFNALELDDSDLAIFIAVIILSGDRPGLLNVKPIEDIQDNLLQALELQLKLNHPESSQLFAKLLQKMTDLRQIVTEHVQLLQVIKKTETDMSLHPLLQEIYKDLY
Sequence of human Peroxisome Proliferator-activated Receptor delta (PPARd), PPARD (gene 5467) (Q03181 whole entry, looked up, the tested form may be a part): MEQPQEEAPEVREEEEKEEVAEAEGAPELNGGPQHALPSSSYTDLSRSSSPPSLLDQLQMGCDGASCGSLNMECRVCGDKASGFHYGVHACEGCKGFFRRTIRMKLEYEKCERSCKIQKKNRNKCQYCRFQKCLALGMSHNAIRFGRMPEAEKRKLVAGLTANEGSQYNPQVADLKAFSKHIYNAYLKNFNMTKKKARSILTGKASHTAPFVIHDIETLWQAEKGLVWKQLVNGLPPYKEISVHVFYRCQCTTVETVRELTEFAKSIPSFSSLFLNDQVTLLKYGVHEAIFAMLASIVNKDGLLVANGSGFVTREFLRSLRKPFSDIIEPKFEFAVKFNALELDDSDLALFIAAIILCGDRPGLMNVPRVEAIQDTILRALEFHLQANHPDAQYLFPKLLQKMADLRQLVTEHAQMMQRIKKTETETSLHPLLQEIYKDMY
Sequence of Nuclear receptor subfamily 1 group I member 2 (Homo sapiens) (O75469 whole entry, looked up, the tested form may be a part): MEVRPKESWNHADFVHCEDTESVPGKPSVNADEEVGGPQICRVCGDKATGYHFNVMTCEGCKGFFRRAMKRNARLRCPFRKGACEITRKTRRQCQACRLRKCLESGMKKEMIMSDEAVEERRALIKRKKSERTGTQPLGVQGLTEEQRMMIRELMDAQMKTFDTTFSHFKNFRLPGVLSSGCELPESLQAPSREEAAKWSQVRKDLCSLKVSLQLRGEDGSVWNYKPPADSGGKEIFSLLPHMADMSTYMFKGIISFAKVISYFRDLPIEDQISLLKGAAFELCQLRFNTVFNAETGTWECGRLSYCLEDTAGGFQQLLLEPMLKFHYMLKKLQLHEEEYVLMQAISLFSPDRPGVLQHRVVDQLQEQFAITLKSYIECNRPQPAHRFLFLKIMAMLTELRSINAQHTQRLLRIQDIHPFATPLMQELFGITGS
Sequence of Cellular tumor antigen p53 (Homo sapiens) (P04637 whole entry, looked up): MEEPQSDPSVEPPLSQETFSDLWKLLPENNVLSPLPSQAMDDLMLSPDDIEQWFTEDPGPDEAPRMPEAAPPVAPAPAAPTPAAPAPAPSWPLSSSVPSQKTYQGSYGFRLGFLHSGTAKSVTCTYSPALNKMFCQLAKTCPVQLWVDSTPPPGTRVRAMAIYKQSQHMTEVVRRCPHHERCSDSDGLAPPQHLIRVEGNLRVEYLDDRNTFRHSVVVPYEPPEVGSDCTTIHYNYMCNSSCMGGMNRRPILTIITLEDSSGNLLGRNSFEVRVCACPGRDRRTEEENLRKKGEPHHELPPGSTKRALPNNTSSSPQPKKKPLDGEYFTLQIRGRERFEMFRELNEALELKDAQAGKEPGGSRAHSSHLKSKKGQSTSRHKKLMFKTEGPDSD
Sequence of human RAR-related Orphan Receptor beta (RORb), RORB (gene 6096) (Q92753 whole entry, looked up, the tested form may be a part): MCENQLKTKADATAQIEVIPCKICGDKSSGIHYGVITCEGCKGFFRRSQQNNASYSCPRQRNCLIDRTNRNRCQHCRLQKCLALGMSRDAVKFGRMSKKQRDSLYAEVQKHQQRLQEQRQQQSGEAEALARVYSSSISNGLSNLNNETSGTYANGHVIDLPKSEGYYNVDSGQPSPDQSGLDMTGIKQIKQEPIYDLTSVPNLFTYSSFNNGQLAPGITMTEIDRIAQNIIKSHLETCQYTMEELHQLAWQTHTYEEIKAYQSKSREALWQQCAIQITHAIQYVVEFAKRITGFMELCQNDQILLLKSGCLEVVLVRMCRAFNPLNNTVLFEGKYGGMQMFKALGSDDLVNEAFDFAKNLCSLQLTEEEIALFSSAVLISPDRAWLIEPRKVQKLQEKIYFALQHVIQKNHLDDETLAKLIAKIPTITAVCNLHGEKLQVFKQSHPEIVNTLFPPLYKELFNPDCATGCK
Sequence of human Peroxisome Proliferator-activated Receptor alpha (PPARa), PPARA (gene 5465) (Q07869 whole entry, looked up, the tested form may be a part): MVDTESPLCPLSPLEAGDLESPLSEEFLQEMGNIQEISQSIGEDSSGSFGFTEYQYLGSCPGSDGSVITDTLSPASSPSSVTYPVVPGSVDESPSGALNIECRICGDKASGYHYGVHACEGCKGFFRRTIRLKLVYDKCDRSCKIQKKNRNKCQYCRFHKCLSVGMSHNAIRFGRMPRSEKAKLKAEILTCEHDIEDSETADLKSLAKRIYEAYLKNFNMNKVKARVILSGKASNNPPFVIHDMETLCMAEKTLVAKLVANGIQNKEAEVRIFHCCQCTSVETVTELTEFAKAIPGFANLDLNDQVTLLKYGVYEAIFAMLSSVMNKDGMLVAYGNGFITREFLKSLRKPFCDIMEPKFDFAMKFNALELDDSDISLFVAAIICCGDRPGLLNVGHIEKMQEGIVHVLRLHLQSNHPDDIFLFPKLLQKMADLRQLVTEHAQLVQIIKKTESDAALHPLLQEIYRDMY
Sequence of Retinoic acid receptor alpha (Homo sapiens) (P10276 whole entry, looked up, the tested form may be a part): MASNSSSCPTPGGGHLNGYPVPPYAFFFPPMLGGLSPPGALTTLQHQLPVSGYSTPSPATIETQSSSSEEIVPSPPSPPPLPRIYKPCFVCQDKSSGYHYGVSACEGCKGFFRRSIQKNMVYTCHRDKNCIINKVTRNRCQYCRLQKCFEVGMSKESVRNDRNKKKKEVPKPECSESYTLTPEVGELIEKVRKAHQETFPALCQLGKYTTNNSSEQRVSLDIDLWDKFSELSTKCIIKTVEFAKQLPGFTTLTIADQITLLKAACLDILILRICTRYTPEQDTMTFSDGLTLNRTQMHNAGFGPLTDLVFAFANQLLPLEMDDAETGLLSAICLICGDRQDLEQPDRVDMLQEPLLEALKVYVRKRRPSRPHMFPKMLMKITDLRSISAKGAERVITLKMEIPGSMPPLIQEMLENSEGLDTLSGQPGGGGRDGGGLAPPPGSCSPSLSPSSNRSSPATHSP
Sequence of human Retinoic Acid Receptor beta (RARb), RARB (gene 5915) (P10826 whole entry, looked up, the tested form may be a part): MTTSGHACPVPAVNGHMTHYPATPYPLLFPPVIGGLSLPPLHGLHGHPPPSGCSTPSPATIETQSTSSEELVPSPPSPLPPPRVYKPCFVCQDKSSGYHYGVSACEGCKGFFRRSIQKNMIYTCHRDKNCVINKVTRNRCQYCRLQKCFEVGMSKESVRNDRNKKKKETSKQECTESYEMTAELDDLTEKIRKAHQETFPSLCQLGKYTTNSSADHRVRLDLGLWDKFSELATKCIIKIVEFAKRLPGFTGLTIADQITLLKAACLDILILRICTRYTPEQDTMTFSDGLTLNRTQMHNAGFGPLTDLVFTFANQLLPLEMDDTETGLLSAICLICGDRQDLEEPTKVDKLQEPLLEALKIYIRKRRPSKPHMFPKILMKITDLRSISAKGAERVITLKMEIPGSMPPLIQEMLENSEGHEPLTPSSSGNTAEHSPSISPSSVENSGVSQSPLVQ

For `CCCCCCCCCc1ccc(O)cc1`, the compound was called inactive in assay [1], in assay [2], in assay [3], in [5], in assay [6] and in [12]. Also, the result in assay [14], in assay [15], in assay [18], in assay [19] and in assay [20] was inactive. Further, the AC50 (as a rule, the concentration giving half of the maximal activity seen) in assay [2] was 69 µM (active); in [3], 68.8 µM (active); in assay [4] it was 11.1 µM (active) and 26.6 µM (active) and 14.3 µM (active); in [7] it was 16.1 µM (active); in assay [8] it was 15.5 µM (active); in assay [9], 13.8 µM (active). Further, the AC50 is 15.2 µM (active) in [10]; 33.4 µM (active) and 21.6 µM (active) and 16.9 µM (active) in [11]; 25.5 µM (active) and 33.4 µM (active) in assay [12]; 15.4 µM (active) in assay [13]; 11.2 µM (active) in [16]; 33.4 µM (active) and 25.1 µM (active) and 9.23 µM (active) in [17]. For the same compound, in assay [18], the AC50 is 21.2 µM (active).

For the compound `CC(C)C(=O)OCC(C)(C)C(OC(=O)C(C)C)C(C)C` (stereo not drawn), the outcome in assay [1], in assay [2], in assay [3], in [4], in assay [5] and in assay [6] was inactive. The outcome in assay [7], in [8], in [9], in assay [10], in assay [11] and in assay [13] was inactive. For the same compound, the AC50 in [16] was 31.6 µM (active); in assay [18] it was 0.483 µM (active).
